cardiac RTF act – cardiac RTF calcium sensitivity activators, primary screen, biochemical, IANBD-TnC fluorescence, EC20 calcium; Troponin I, cardiac muscle (Homo sapiens) + Troponin T, cardiac muscle (Homo sapiens) + …; IANBD-labeled TnC RTF fluorescence at EC20 calcium; 0% EC20 calcium, 100% full calcium; activation, % at 7.2 µM; 0.24% of 340,000 active;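 active means activation above the mean over all tested compounds plus 3 SD, cut at about 30% in these data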;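 further: rise in fluorescence read as greater calcium sensitivity of cardiac thin filaments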
C-LANA FP – inhibitors of KSHV C-LANA binding to DNA, primary screen, biochemical, fluorescence polarization, FAM-LBS DNA, MBP-C-LANA, single point. inhibition, % at 9 µM. 0.078% of 340,000 active. AID 504423, 2011;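 active means highest replicate inhibition at or above 60% at 9 µM, even if other replicates fall short; inactive means all replicates below 60% inhibition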
Keap1 Nrf2 FP – Keap1-Nrf2 protein-protein interaction inhibitors, primary screen, biochemical, fluorescence polarization, single point; Kelch-like ECH-associated protein 1 (Homo sapiens), Q14145; Keap1 Kelch-Nrf2 peptide fluorescence polarization, 1536-well; inhibition, % at 9.4 µM; 0.15% of 340,000 active; in the data active means inhibition above about 12%;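 further: human Keap1 Kelch domain with fluorescein labeled Nrf2 9mer peptide probe; higher means more block of Keap1 binding to Nrf2 peptide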
Cardiac RTF inh – cardiac RTF calcium sensitivity inhibitors, primary screen, biochemical, IANBD-TnC fluorescence, EC70 calcium; inhibition, % at 7.15 µM; AID 493244, 2011; 0.12% of 340,000 active; IANBD-labeled cardiac RTF, Ca2+ fluorescence; Troponin I, cardiac muscle (Homo sapiens) + Troponin T, cardiac muscle (Homo sapiens) + …;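 active means inhibition above the mean inhibition of all tested compounds plus 3 SD, cut at about 17% in these data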;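 further: assay run at fixed EC70 calcium of 1.6 mM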
LANA-H2A inh – blockers of LANA interaction with H2A/H2B – biochemical, FP readout, HTS, primary screen; Protein LANA1 (Human herpesvirus 8 type P (isolate GK18)), Q9QR71; inhibition, % (concentration not given with the values); 0.6% of 320,000 active; cell-free LANA-H2A/H2B peptide, fluorescence polarization; in the data active means inhibition mostly above about 10%, no sharp cut-off; inactive means mostly below about 6.7%
Target sequence (Q9QR71 whole entry, looked up): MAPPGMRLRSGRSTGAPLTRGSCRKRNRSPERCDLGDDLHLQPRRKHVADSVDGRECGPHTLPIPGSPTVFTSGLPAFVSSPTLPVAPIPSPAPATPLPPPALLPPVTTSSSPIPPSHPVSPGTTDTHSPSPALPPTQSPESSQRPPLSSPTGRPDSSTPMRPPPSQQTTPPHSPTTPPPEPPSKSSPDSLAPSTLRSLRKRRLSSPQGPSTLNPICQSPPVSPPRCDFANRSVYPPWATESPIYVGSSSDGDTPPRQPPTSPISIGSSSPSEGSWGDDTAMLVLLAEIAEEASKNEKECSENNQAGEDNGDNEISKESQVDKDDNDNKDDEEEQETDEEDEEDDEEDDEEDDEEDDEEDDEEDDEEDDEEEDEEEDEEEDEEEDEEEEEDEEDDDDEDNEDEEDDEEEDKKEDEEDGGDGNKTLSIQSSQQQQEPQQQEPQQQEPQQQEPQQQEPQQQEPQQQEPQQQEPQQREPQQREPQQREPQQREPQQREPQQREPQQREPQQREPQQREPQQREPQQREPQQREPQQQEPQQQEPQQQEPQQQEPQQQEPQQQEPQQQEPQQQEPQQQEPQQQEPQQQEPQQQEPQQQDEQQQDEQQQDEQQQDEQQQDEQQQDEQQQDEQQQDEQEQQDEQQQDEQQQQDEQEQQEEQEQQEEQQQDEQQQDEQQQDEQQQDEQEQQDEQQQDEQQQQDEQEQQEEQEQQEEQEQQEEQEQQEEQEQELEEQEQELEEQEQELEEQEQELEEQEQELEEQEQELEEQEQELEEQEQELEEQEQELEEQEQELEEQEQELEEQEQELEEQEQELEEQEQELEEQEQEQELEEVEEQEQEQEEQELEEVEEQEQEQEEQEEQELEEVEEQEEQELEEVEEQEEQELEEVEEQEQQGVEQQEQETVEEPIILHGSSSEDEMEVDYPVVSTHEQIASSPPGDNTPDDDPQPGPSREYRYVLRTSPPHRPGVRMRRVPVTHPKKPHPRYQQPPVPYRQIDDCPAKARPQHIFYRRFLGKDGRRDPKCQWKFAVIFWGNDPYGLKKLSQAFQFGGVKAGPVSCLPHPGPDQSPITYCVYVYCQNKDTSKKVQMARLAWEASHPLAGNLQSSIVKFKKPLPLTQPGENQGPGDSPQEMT
Of the large screens only hits and unclear results are named; the others gave an inactive call; ! = not active in a repeat. Shown are actives, neighbours in structure and some others; about 0.99% of the full set was active somewhere.

N#C/C(=C/c1ccc(N2CCOCC2)o1)c1ccc(Cl)cc1	LANA-H2A inh 10.2
C=C(C)C(=O)Nc1cccc(C2=NOC3(C2)C[C@@H](C(N)=O)N(C(=O)C2(C)CC2)C3)c1 (stereo partly specified)	C-LANA FP 105
COC(=O)c1ccc(C(=O)OC)c(NC(=O)CN(c2ccc3c(c2)OCO3)S(C)(=O)=O)c1	none
CCN(CC)c1ccc2cc(-c3nnc(-c4ccccc4)o3)c(=O)oc2c1	cardiac RTF act 704.9
COc1ccc(N=CC2=C(Nc3ccc(OC)cc3)c3c(C)nn(-c4ccccn4)c3CC2)cc1	LANA-H2A inh 60 (no result: cardiac RTF act, C-LANA FP, Keap1 Nrf2 FP, Cardiac RTF inh)
COc1ccc(CCN=C(N)NS(=O)(=O)c2ccc(F)cc2)cc1OC	LANA-H2A inh 26
CCc1ccc(C(=O)NNC(=O)c2cc(S(=O)(=O)N(C)C)ccc2N2CCCC2)cc1	none
Cc1ccnc(SCC(=O)c2cc3ccccc3o2)n1	C-LANA FP 74.2 (no result: LANA-H2A inh)
COC(=O)CC1=C(C(=O)OC)C(c2cc(OC)c(OC)cc2OC)C(C#N)=C(N)O1 (stereo unspecified)	LANA-H2A inh 14
COc1ccc(S(=O)(=O)N2CCc3ccccc32)cc1C(=O)OCc1c(C)noc1C	none
Cc1cc(NC(=O)CSc2n[nH]c(N)n2)no1	LANA-H2A inh active
CCCCN(C(=O)CN(C)CC(=O)Nc1cccc(OC)c1)c1c(N)n(CCCC)c(=O)[nH]c1=O	none
CCOc1ccc(C(=O)Nc2ccc(S(=O)(=O)N3C[C@@H]4C[C@@H](C3)c3cccc(=O)n3C4)cc2)cc1	LANA-H2A inh 17.4
Cc1ccc(C(=O)CSc2nc3cccnc3n2C)cc1	none
CCC1Nc2ccccc2-c2nnc(SC)nc2O1 (stereo unspecified)	none
Cn1c(CCNC(=O)C2CCCCC2)nc2cc(NC(=O)c3cccs3)ccc21	none (no result: LANA-H2A inh)
COCCN1C(=O)/C(=C/c2ccc(N3CCCC3)cc2)SC1=S	cardiac RTF act 80
COc1ccc(C(=O)NNC(=O)c2ccccc2[N+](=O)[O-])cc1[N+](=O)[O-]	none
COc1ccccc1NC(=O)CC1C(=O)NCCN1C(=O)Nc1ccc(Cl)c(Cl)c1 (stereo unspecified)	none
O=C(CCN1CCN(c2ccccc2)CC1)Nc1nccs1	none
COC(=O)CCCC1=CC2=C(c3ccccc3)C(=O)C(C)(OC(=O)C3CCCC3)C(=O)C2=CN1C1CC1 (stereo unspecified)	LANA-H2A inh 59
CC(C)(C)c1ccc(C(=O)n2cnc3ccccc32)cc1	cardiac RTF act 49.6
O=C1c2ccccc2-c2onc3ccc(NCCCn4ccnc4)c1c23	LANA-H2A inh 176 (no result: cardiac RTF act, C-LANA FP, Keap1 Nrf2 FP, Cardiac RTF inh)
O=C(c1c[nH]c2ccccc12)N1CCOCC1	LANA-H2A inh 40
CC1CN(C(=O)Cn2cc(S(=O)(=O)CC(=O)N(C)c3ccccc3)c3ccccc32)CC(C)O1 (stereo unspecified)	none
O=C(O)CCCCCCCC(=O)O	LANA-H2A inh 31!
CC1(C)CC(=O)C2=C(C1)NCN(Cc1ccc3c(c1)OCO3)C2	none
COc1ccc(CCNC(=O)C2CCC(C(C)(C)C)CC2)cc1OC (stereo unspecified)	LANA-H2A inh 57.8
Cc1sc2ccccc2[n+]1CC(=O)O	none
CN(C(=O)c1cccc(NC(=O)Cc2ccc(NC(=O)C3CCN(C(=O)C4CCCCC4)CC3)cc2)c1)C1CCCCC1	none (no result: LANA-H2A inh)
O=C(Nc1ccnn1C1CCN(CC2CC=CCC2)CC1)c1ccccc1 (stereo unspecified)	none (no result: LANA-H2A inh)
CCOc1ccccc1N(CC(=O)N1CCC(C(N)=O)CC1)S(=O)(=O)c1ccc(SC)cc1	none
O=C(NNS(=O)(=O)c1ccc(F)cc1)c1ccc(S(=O)(=O)N2CCCCC2)cc1	none (no result: LANA-H2A inh)
COc1ccc(-n2nc3c(N4CCC(C(=O)NCc5ccco5)CC4)nnc(C)c3c2C)cc1	cardiac RTF act 30
Cn1cccc1/C=C1\SC(=S)N(NC(=O)c2ccccc2)C1=O	LANA-H2A inh active
Nc1ccc2ccc(O)cc2c1	none (no result: LANA-H2A inh)
O=C1C(=Cc2cccn2-c2ccccc2)C(=O)c2ccccc21	LANA-H2A inh 127.0
N#CC1=C(N)Oc2nc[nH]c(=O)c2C1c1cccs1 (stereo unspecified)	none (no result: cardiac RTF act, Cardiac RTF inh)
O=C(O)Cc1c[nH]c2ccccc12	none
O=S(=O)(Nc1cc2nc3ccccc3nc2n1Cc1ccccc1)c1ccc(Cl)cc1	LANA-H2A inh active
O=C1c2cccc3c(N4CCCCC4)ccc(c23)C(=O)N1CCO	cardiac RTF act 76, LANA-H2A inh 49
COc1ccc(C(=O)Nc2ccnn2C2CCN(CC3CC=CCC3)CC2)cc1 (stereo unspecified)	LANA-H2A inh 16.1
CCC(C)NCCOc1ccc(C(C)(C)c2ccccc2)cc1 (stereo unspecified)	LANA-H2A inh 14
CCOC(=O)c1oc2cc(O)cc(C)c2c(=O)c1-c1cscn1	LANA-H2A inh 26.0
CCc1ccc[n+](-c2[nH]c(=O)sc2/C=N/N=C(\[O-])c2ccncc2)c1	none
CCCc1cc2c(=O)c(-c3cscn3)c(C(=O)OCC)oc2cc1O	none
C[n+]1cccc(C(=O)NNC(=O)C23CC4CC(CC(C4)C2)C3)c1	none
O=C(O)c1ccccc1SCc1csc(-c2ccccc2)n1	LANA-H2A inh 12.3
CC1(C)CC(=O)c2cc(N=C/C(C(=O)c3ccccc3)=C(\O)c3ccccc3)c(=O)oc2C1	none
COc1cccc(C2CC(c3ccc(Cl)cc3Cl)Nc3nc(N)nn32)c1 (stereo unspecified)	LANA-H2A inh 10.0
Cc1cccc(N2CCN(C(=O)C3CC(=O)N(C4CCCC4)C3)CC2)c1C (stereo unspecified)	none
COCC(C)n1c(SCC(=O)Nc2oc(C)c3c(C)n[nH]c(=O)c23)nc2ccccc2c1=O (stereo unspecified)	none
CCCCOc1ccc(/C=C/C(=O)OCC(=O)NC2CCS(=O)(=O)C2)cc1OCC (stereo unspecified)	none
Cc1ccc(S(=O)(=O)Nc2ccc3c4c(cccc24)CC3)c(C)c1	none
CCCCC(=O)Nc1ccc(NC(=O)c2ccc([N+](=O)[O-])cc2)cc1OC	none
O=C(CCCN1C(=O)c2cccnc2C1=O)N1CC(=O)N(CCc2ccccc2)C(=O)C1	LANA-H2A inh 25.0
O=C(Cc1ccccc1[N+](=O)[O-])N1CCN(c2ccc(F)cc2)CC1	none
CCOC(=O)N1CCN(C(=O)CSCc2nc(-c3ccccc3F)oc2C)CC1	none
O=C(NNc1c(F)c(F)cc(F)c1F)c1ccco1	none
CCS(=O)(=O)c1ccc2oc(Nc3ccccc3Cl)nc2c1	none
O=C(OCCN1C(=O)c2cccc3c(N4CCOCC4)ccc(c23)C1=O)c1ccccc1Cl	cardiac RTF act 112.3, Keap1 Nrf2 FP 54.8, LANA-H2A inh 27.4
Nc1c(C(=O)Nc2cccc(F)c2)nnn1-c1ccc2c(c1)OCCO2	none

From PubChem
